Reference: PubChem BioAssay AID720555 (National Center for Advancing Translational Sciences (NCATS), 2013)
Several values for one entry are separate records, joined by “and”; a condition that tells them apart may be missing. Equal values may be shown once. Results filed as inconclusive are left out. Values without a mark were called inactive. Activity calls are given as the source filed them. The call rests on the fitted dose curve; in most records, active means well fitted inhibition curve with a large enough effect; inconclusive means small, poorly fitted or top-dose-only effect; inactive means no such curve, though single readings can be large or run the other way.

target: RecQ-like DNA helicase BLM (Homo sapiens) (UniProt P54132); experiment: qHTS for Inhibitors of Bloom's syndrome helicase (BLM): Helicase DNA unwinding fluorescent orthogonal confirmatory assay for SAR; conditions: fluorescence, orthogonal confirmation; series mostly up to 55.6 µM; activity change, negative = inhibition: at the top concentration
From the text: Human RecQ DNA helicases participate in maintenance of genome stability and DNA repair. While other types of helicases have been explored as targets for drug development, members of the RecQ family have remained less well characterized. Mutations of the Bloom helicase gene have been associated with the rare human genetic disease called Bloom syndrome. […] Moreover, identified inhibitors can be used in cells and animal models to examine the consequences of inhibition on the survival of cancer cells where it has been shown that BLM plays an important role.
A fluorescence-based, biochemical assay in 1536 well format was developed to evaluate inhibition of BLM DNA unwinding activity. This assay was used to screen the MLPCN library. The resulting compounds were subjected to orthogonal and secondary biochemical assays to triage the initial hits, to classify compounds based on mode of action and to derive structure activity relationships (SARs) of candidate effectors. The data herein is the result of the Helicase DNA unwinding fluorescent orthogonal confirmatory assay. This fluorescent-based assay employs a purified BLM enzyme and utilizes gel electrophoresis to monitor the helicase-mediated unwinding of a fluorescently-labeled DNA substrate. For this assay decrease in the single-stranded DNA product band on the gel = inhibition of the BLM helicase activity. Inhibition is the desired outcome for this assay.
NIH Chemical Genomics Center [NCGC]
NIH Molecular Libraries Probe Centers Network [MLPCN]
Assay Submitter (PI): Opher Gileadi, Structural Genomics Consortium, University of Oxford, UK
Unwinding assay for the BLM helicase was carried out in a reaction buffer containing 50 mM Tris-HCl pH 7.5, 50mM NaCl, 2mM MgCl2, 2mM ATP, 1mM DTT, and 0.1 mg/ml BSA. Optimal substrate and enzyme concentrations as well as reaction times were determined experimentally. All reactions were performed at room temperature and terminated by the addition of loading buffer containing 20mM EDTA and 2.5% bromophenol blue. Reaction products were then separated on 15% non-denaturing polyacrylamide gels in 1x TAE, and the DNA was visualized using the Bio-Rad ChemiDocTM XRS Gel Imager. Substrate and product bands were quantified using ImageJ. The data was normalized against no-inhibitor and no-enzyme controls.

RecQ-like DNA helicase BLM (Homo sapiens), sequence (P54132 whole entry, looked up): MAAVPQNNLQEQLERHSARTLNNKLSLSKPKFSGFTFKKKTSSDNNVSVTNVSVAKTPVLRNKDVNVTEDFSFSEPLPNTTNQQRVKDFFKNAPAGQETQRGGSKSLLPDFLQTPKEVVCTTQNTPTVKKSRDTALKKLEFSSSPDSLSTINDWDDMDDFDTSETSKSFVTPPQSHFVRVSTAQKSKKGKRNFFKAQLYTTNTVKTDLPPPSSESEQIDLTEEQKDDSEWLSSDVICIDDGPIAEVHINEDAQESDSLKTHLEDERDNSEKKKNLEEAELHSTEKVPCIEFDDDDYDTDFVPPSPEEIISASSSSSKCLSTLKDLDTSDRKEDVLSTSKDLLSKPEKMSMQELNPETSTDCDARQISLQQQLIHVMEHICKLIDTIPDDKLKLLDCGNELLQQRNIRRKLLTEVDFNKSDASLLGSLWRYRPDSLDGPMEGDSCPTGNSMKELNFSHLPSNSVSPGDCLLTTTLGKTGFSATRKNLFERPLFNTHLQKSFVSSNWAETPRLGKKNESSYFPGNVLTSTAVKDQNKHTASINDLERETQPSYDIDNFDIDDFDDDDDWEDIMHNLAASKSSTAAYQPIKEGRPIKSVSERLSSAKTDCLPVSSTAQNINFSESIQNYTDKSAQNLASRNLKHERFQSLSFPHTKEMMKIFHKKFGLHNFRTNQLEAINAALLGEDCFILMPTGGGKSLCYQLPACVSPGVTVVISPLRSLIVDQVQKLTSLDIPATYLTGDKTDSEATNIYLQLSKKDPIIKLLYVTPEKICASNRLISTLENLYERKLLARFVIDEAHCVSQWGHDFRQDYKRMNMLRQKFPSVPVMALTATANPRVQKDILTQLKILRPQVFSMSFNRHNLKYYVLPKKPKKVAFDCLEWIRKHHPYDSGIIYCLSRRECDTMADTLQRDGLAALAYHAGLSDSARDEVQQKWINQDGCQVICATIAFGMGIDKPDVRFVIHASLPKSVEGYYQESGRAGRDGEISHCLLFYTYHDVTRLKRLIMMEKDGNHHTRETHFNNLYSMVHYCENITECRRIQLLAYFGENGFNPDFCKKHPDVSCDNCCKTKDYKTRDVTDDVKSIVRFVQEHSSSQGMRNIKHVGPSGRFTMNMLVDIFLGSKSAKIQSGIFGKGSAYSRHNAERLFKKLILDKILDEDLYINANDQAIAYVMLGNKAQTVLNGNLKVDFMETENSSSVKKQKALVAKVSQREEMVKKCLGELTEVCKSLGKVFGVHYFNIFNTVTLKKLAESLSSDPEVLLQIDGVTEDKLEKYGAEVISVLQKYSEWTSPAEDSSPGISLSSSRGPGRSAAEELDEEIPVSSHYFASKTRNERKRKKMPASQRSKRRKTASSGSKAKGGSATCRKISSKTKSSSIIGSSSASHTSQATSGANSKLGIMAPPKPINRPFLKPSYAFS

Compound | activity change, negative = inhibition | Potency
COc1ccccc1CNC(=O)Nc1nnc(-c2ccncc2)s1 | 0.3% | –
O=C(Nc1ccc(Cl)c(Cl)c1)Nc1nnc(C2CCCCC2)s1 | -3.65% | –
O=C(Nc1ccc(Cl)c([N+](=O)[O-])c1)Nc1cccc(-c2ccncc2)n1 | – | 2.82 µM (active)
Cc1cc(NC(=O)Nc2nnc(-c3ccncc3)s2)ccc1C#N | – | 3.16 µM (active)
N/C(=N\c1nnc(-c2ccncc2)s1)Nc1ccc(F)c(C(F)(F)F)c1 | – | 35.5 µM (active)
O=C(Nc1ccc2sccc2c1)Nc1nnc(-c2cccnc2)s1 | – | 10 µM (active)
Cc1cc(NC(=O)Nc2cccc(-c3ccncc3)n2)ccc1Cl | – | 4.47 µM (active) and 3.55 µM (active)
O=C(Nc1ccc(Cl)c(Cl)c1)Nc1nnc(-c2ccncc2)o1 | 0.56% | –
Cc1cc(NC(=O)Nc2nnc(-c3cccnc3)s2)ccc1Br | – | 5.62 µM (active)
N#Cc1cc(NC(=O)Nc2cccc(-c3ccncc3)n2)ccc1Cl | – | 0.631 µM (active)
O=C(Nc1ccc2ccccc2c1)Nc1nnc(-c2ccncc2)o1 | -6.58% | –
Cc1cnccc1-c1nnc(NC(=O)Nc2ccc(F)c(C(F)(F)F)c2)s1 | – | 1.26 µM (active)
O=C(Nc1ccc(Cl)c([N+](=O)[O-])c1)Nc1nnc(-c2ccc(F)cc2)s1 | – | 2.24 µM (active)
N#CN/C(=N\c1nnc(-c2ccncc2)s1)Nc1ccc(F)c(C(F)(F)F)c1 | – | 3.16 µM (active)
Cc1cc(NC(=O)Nc2nnc(C3CCCCC3)s2)ccc1F | 2.36% | –
O=C(Nc1ccc(F)c(C(F)(F)F)c1)Nc1ccc(-c2ccncc2)s1 | -13.1% [at 53.6 µM] | –
O=C(NCc1ccc(Cl)c(Cl)c1)Nc1nnc(-c2ccncc2)s1 | – | 39.8 µM (active)
O=C(Nc1ccc(Cl)c(Cl)c1)Nc1ncc(-c2ccncc2)s1 | -22.2% [at 53.6 µM] | –
O=C(Nc1ccc(F)c(C(F)(F)F)c1)Nc1nnc(-c2cccnc2)s1 | – | 3.55 µM (active)
O=C(Nc1ccc(Br)c(Br)c1)Nc1cccc(-c2ccncc2)n1 | – | 0.891 µM (active)

Compound | activity change, negative = inhibition | Potency
O=C(Nc1cccc(C(F)(F)F)c1)Nc1nnc(-c2ccncc2)s1 | – | 14.1 µM (active)
O=C(Nc1ccc(Cl)nc1)Nc1nnc(-c2ccncc2)s1 | – | 6.31 µM (active)
O=C(Nc1ccc(-n2cncn2)c(F)c1)Nc1nnc(-c2ccncc2)s1 | – | 14.1 µM (active)
O=C(Nc1cc(C(F)(F)F)cc(C(F)(F)F)c1)Nc1nnc(-c2ccncc2)s1 | – | 12.6 µM (active)
O=C(Nc1ccc(F)c(F)c1)Nc1nnc(-c2ccncc2)s1 | – | 8.91 µM (active)
O=C(Nc1ccc(Cl)c(C(F)(F)F)c1)Nc1nnc(-c2ccncc2)s1 | – | 7.08 µM (active)
O=C(Nc1ccc(-c2nc3ccccc3[nH]2)cc1)Nc1ccc2c(c1)CCCO2 | -2% | –
Nc1cc(NC(=O)Nc2nnc(-c3ccncc3)s2)ccc1Cl | – | 11.2 µM (active)
Cc1cc(NC(=O)Nc2nnc(-c3ccncc3)s2)ccc1F | – | 15.8 µM (active)
O=C(Nc1ccc(Cl)c([N+](=O)[O-])c1)Nc1nnc(-c2ccncc2)s1 | – | 1 µM (active)
O=C(Nc1ccc2ccccc2c1)Nc1nnc(Br)s1 | -13.7% | –
O=C(Nc1ccc2ccccc2c1)Nc1nnc(-c2cccnc2)s1 | – | 10 µM (active)
O=C(Nc1ccc2ccccc2c1)Nc1nnc(-c2ccccc2Cl)s1 | -10.2% | –
N#Cc1cc(NC(=O)Nc2nnc(-c3ccncc3)s2)ccc1-c1ccc[nH]1 | – | 3.55 µM (active)
Cc1cc(NC(=O)Nc2cccc(-c3ccncc3)n2)ccc1Br | – | 12.6 µM (active)
O=C(Nc1ccc(N2CCOCC2)c(C(F)(F)F)c1)Nc1nnc(-c2ccncc2)s1 | – | 28.2 µM (active)
O=C(Nc1ccc(F)c(C(F)(F)F)c1)Nc1nnc(C2CCCCC2)s1 | 5.75% | –
O=C(Nc1ccc(-n2ccnc2)c(F)c1)Nc1nnc(-c2ccncc2)s1 | – | 10 µM (active)
N#Cc1ccc(NC(=O)Nc2nnc(-c3ccncc3)s2)cc1 | – | 7.94 µM (active)
O=C(Nc1ccccc1)Nc1nnc(-c2ccncc2)s1 | 1.11% | –
